# Assay results taken from the supplement of paper PMC8728848.
# This excerpt belongs to a sample that is enriched for the strongest signals.
# B1: Langerin K313I (Homo sapiens), Q9UJ71 (protein)
# chain: STLNAQIPELKSDLEKASALNTKIRALQGSLENMSKLLKRQNDILQVVSQGWKYFKGNFYYFSLIPKTWYSAEQFCVSRNSHLTSVTSESEQEFLYKTAGGLIYWIGLTKAGMEGDWSWVDDTPFNKVQSARFWIPGEPNNAGNNEHCGNIKAPSLQAWNDAPCDITFLFICKRPYVPSEP
# Assays:
# Experiment in all cases: glycan array binding signal (z-score within array); higher = stronger binding
# Settings in all cases: glycan notation: IUPAC condensed, linker removed
# [1] = target: Fuc(a1-2)Gal(b1-3)GlcNAc(b1-3)Gal(b1-4)Glc
# In short: (§1)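 The binding signal is a Z-score computed within each array. Data were drawn from 3228 arrays in the Consortium for Functional Glycomics database, restricted to those with a known protein sequence. Scores were averaged over arrays of the same protein sequence at different concentrations or buffers, and over linkers, and negative values can be taken as non-binding.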
# [2] = target: Fuc(a1-2)Gal(b1-4)[Fuc(a1-3)]GlcNAc(b1-3)Gal(b1-4)[Fuc(a1-3)]GlcNAc(b1-3)Gal(b1-4)[Fuc(a1-3)]GlcNAc
# In short: as §1
# Fuc(a1-2)[Gal(a1-3)]Gal = target: Fuc(a1-2)[Gal(a1-3)]Gal
# In short: as §1
# [3] = target: Fuc(a1-2)[Gal(a1-3)]Gal(b1-3)GlcNAc(b1-2)Man(a1-3)[Fuc(a1-2)[Gal(a1-3)]Gal(b1-3)GlcNAc(b1-2)Man(a1-6)]Man(b1-4)GlcNAc(b1-4)GlcNAc
# In short: as §1
# [4] = target: Fuc(a1-2)[Gal(a1-4)]Gal(b1-4)GlcNAc
# In short: as §1
# [5] = target: Fuc(a1-2)[GalNAc(a1-3)]Gal(b1-4)[Fuc(a1-3)]GlcNAc(b1-3)GalNAc
# In short: as §1
# [6] = target: Fuc(a1-2)[GalNAc(b1-3)]Gal
# In short: as §1
# Fuc(b1-3)GlcNAc = target: Fuc(b1-3)GlcNAc
# In short: as §1
# Gal(a1-2)Gal = target: Gal(a1-2)Gal
# In short: as §1
# [7] = target: Gal(a1-3)Gal(b1-3)[Fuc(a1-4)]GlcNAc(b1-2)Man(a1-3)[Gal(a1-3)Gal(b1-3)[Fuc(a1-4)]GlcNAc(b1-2)Man(a1-6)]Man(b1-4)GlcNAc(b1-4)GlcNAc
# In short: as §1
# [8] = target: Gal(b1-3)GlcNAc(b1-3)Gal(b1-4)Glc
# In short: as §1
# [9] = target: Gal(b1-3)GlcNAc(b1-3)Gal(b1-4)[Fuc(a1-3)]GlcNAc(b1-6)[Gal(b1-3)GlcNAc(b1-3)]Gal(b1-4)Glc
# In short: as §1
# [10] = target: Gal(b1-3)GlcNAc(b1-6)[Gal(b1-3)]GalNAc
# In short: as §1
# [11] = target: Gal(b1-3)[Fuc(a1-4)]GlcNAc(b1-3)Gal(b1-3)[Fuc(a1-4)]GlcNAc
# In short: as §1
# Gal(b1-4)GlcNAc = target: Gal(b1-4)GlcNAc
# In short: as §1
# [12] = target: Gal(b1-4)GlcNAc(b1-2)Man(a1-3)[Gal(b1-4)GlcNAc(b1-2)Man(a1-6)][Gal(b1-4)GlcNAc(b1-4)]Man(b1-4)GlcNAc(b1-4)[Fuc(a1-6)]GlcNAc
# In short: as §1
# [13] = target: Gal(b1-4)GlcNAc(b1-2)Man(a1-6)Man(b1-4)GlcNAc(b1-4)GlcNAc
# In short: as §1
# [14] = target: Gal(b1-4)GlcNAc(b1-3)Gal(b1-4)GlcNAc(b1-2)Man(a1-3)[Gal(b1-4)GlcNAc(b1-3)Gal(b1-4)GlcNAc(b1-2)Man(a1-6)]Man(b1-4)GlcNAc(b1-4)GlcNAc
# In short: as §1
# [15] = target: Gal(b1-4)GlcNAc(b1-3)Gal(b1-4)GlcNAc(b1-3)Gal(b1-4)GlcNAc(b1-3)Gal(b1-4)GlcNAc(b1-2)Man(a1-3)[Gal(b1-4)GlcNAc(b1-3)Gal(b1-4)GlcNAc(b1-3)Gal(b1-4)GlcNAc(b1-3)Gal(b1-4)GlcNAc(b1-2)Man(a1-6)]Man(b1-4)GlcNAc(b1-4)GlcNAc
# In short: as §1
# [16] = target: Gal(b1-4)GlcNAc(b1-3)Gal(b1-4)GlcNAc(b1-3)Gal(b1-4)GlcNAc(b1-3)Gal(b1-4)GlcNAc(b1-3)Gal(b1-4)GlcNAc(b1-3)Gal(b1-4)GlcNAc(b1-2)Man(a1-3)[Gal(b1-4)GlcNAc(b1-3)Gal(b1-4)GlcNAc(b1-3)Gal(b1-4)GlcNAc(b1-3)Gal(b1-4)GlcNAc(b1-3)Gal(b1-4)GlcNAc(b1-3)Gal(b1-4)GlcNAc(b1-2)Man(a1-6)]Man(b1-4)GlcNAc(b1-4)GlcNAc
# In short: as §1
# [17] = target: Gal(b1-4)GlcNAc(b1-3)Gal(b1-4)GlcNAc(b1-6)[Gal(b1-3)]GalNAc
# In short: as §1
# [18] = target: Gal(b1-4)GlcNAc(b1-3)GalNAc
# In short: as §1
# [19] = target: Gal(b1-4)GlcNAc(b1-3)[GlcNAc(b1-6)]Gal(b1-4)GlcNAc
# In short: as §1
# Gal(b1-6)Gal = target: Gal(b1-6)Gal
# In short: as §1
# Gal3S(b1-3)GlcNAc = target: Gal3S(b1-3)GlcNAc
# In short: as §1
# [20] = target: Gal3S(b1-4)[Fuc(a1-3)]GlcNAc6S
# In short: as §1
# Gal6P(b1-4)GlcNAc = target: Gal6P(b1-4)GlcNAc
# In short: as §1
# GalNAc(b1-3)Gal = target: GalNAc(b1-3)Gal
# In short: as §1
# GalNAc(b1-3)GalNAc = target: GalNAc(b1-3)GalNAc
# In short: as §1
# GalNAc(b1-6)GalNAc = target: GalNAc(b1-6)GalNAc
# In short: as §1
# [21] = target: GlcNAc(a1-3)Gal(b1-4)GlcNAc
# In short: as §1
# [22] = target: GlcNAc(b1-2)Man(a1-3)[GlcNAc(b1-4)][GlcNAc(b1-2)Man(a1-6)]Man(b1-4)GlcNAc(b1-4)[Fuc(a1-6)]GlcNAc
# In short: as §1
# [23] = target: GlcNAc(b1-3)Gal(b1-4)GlcNAc
# In short: as §1
# [24] = target: GlcNAc(b1-3)Gal(b1-4)GlcNAc(b1-2)[GlcNAc(b1-3)Gal(b1-4)GlcNAc(b1-6)]Man(a1-6)[GlcNAc(b1-3)Gal(b1-4)GlcNAc(b1-2)Man(a1-3)]Man(b1-4)GlcNAc(b1-4)GlcNAc
# In short: as §1
# [25] = target: GlcNAc(b1-3)Gal(b1-4)GlcNAc(b1-3)Gal(b1-4)GlcNAc(b1-2)Man(a1-3)[GlcNAc(b1-3)Gal(b1-4)GlcNAc(b1-3)Gal(b1-4)GlcNAc(b1-2)Man(a1-6)]Man(b1-4)GlcNAc(b1-4)[Fuc(a1-6)]GlcNAc
# In short: as §1
# [26] = target: GlcNAc(b1-3)Gal(b1-4)GlcNAc(b1-3)Gal(b1-4)GlcNAc(b1-2)[GlcNAc(b1-3)Gal(b1-4)GlcNAc(b1-3)Gal(b1-4)GlcNAc(b1-6)]Man(a1-6)[GlcNAc(b1-3)Gal(b1-4)GlcNAc(b1-3)Gal(b1-4)GlcNAc(b1-2)Man(a1-3)]Man(b1-4)GlcNAc(b1-4)[Fuc(a1-6)]GlcNAc
# In short: as §1
# [27] = target: GlcNAc(b1-3)Gal(b1-4)GlcNAc(b1-3)Gal(b1-4)GlcNAc(b1-3)Gal(b1-4)GlcNAc(b1-3)Gal(b1-4)GlcNAc(b1-2)Man(a1-3)[GlcNAc(b1-3)Gal(b1-4)GlcNAc(b1-3)Gal(b1-4)GlcNAc(b1-3)Gal(b1-4)GlcNAc(b1-3)Gal(b1-4)GlcNAc(b1-2)Man(a1-6)]Man(b1-4)GlcNAc(b1-4)[Fuc(a1-6)]GlcNAc
# In short: as §1
# [28] = target: GlcNAc(b1-3)Gal(b1-4)GlcNAc(b1-6)[GlcNAc(b1-3)]Gal(b1-4)GlcNAc
# In short: as §1
# [29] = target: GlcNAc(b1-3)[GlcNAc(b1-6)]Gal(b1-4)GlcNAc
# In short: as §1
# Kdn(a2-3)Gal(b1-3)GalNAc = target: Kdn(a2-3)Gal(b1-3)GalNAc
# In short: as §1
# [30] = target: Man(a1-2)Man(a1-2)Man(a1-6)[Man(a1-3)]Man
# In short: as §1
# [31] = target: Man(a1-2)Man(a1-3)[Man(a1-2)Man(a1-6)]Man(a1-6)[Man(a1-2)Man(a1-2)Man(a1-3)]Man
# In short: as §1
# [32] = target: Man(a1-2)Man(a1-3)[Man(a1-6)]Man(a1-6)[Man(a1-2)Man(a1-3)]Man(b1-4)GlcNAc(b1-4)GlcNAc
# In short: as §1
# [33] = target: Man(a1-2)Man(a1-6)[Man(a1-3)]Man(a1-6)[Man(a1-2)Man(a1-2)Man(a1-3)]Man(b1-4)GlcNAc(b1-4)GlcNAc
# In short: as §1
# [34] = target: Neu5Ac(a2-3)Gal(b1-4)GlcNAc(b1-3)Gal(b1-4)GlcNAc
# In short: as §1
# [35] = target: Neu5Ac(a2-3)Gal(b1-4)GlcNAc(b1-3)Gal(b1-4)GlcNAc(b1-3)[Neu5Ac(a2-3)Gal(b1-4)GlcNAc(b1-3)Gal(b1-4)GlcNAc(b1-6)]GalNAc
# In short: as §1
# Neu5Ac(a2-6)Gal(b1-4)Glc = target: Neu5Ac(a2-6)Gal(b1-4)Glc
# In short: as §1
# [36] = target: Neu5Ac(a2-6)GlcNAc(b1-4)GlcNAc
# In short: as §1
# [37] = target: Neu5Gc(a2-3)Gal(b1-4)GlcNAc(b1-3)Gal(b1-4)GlcNAc(b1-2)Man(a1-3)[Neu5Gc(a2-3)Gal(b1-4)GlcNAc(b1-3)Gal(b1-4)GlcNAc(b1-2)Man(a1-6)]Man(b1-4)GlcNAc(b1-4)GlcNAc
# In short: as §1
binder,measurement,setting,value
B1,glycan array binding signal (z-score),[1],-0.379
same,glycan array binding signal (z-score),[2],-0.042
same,glycan array binding signal (z-score),Fuc(a1-2)[Gal(a1-3)]Gal,4.11
same,glycan array binding signal (z-score),[3],-0.164
same,glycan array binding signal (z-score),[4],-0.287
same,glycan array binding signal (z-score),[5],0.321
same,glycan array binding signal (z-score),[6],-0.358
same,glycan array binding signal (z-score),Fuc(b1-3)GlcNAc,-0.307
same,glycan array binding signal (z-score),Gal(a1-2)Gal,-0.155
same,glycan array binding signal (z-score),[7],0.468
same,glycan array binding signal (z-score),[8],-0.361
same,glycan array binding signal (z-score),[9],-0.333
same,glycan array binding signal (z-score),[10],-0.253
same,glycan array binding signal (z-score),[11],0.067
same,glycan array binding signal (z-score),Gal(b1-4)GlcNAc,-0.346
same,glycan array binding signal (z-score),[12],-0.254
same,glycan array binding signal (z-score),[13],-0.235
same,glycan array binding signal (z-score),[14],0.326
same,glycan array binding signal (z-score),[15],0.149
same,glycan array binding signal (z-score),[16],0.037
same,glycan array binding signal (z-score),[17],0.134
same,glycan array binding signal (z-score),[18],-0.373
same,glycan array binding signal (z-score),[19],-0.314
same,glycan array binding signal (z-score),Gal(b1-6)Gal,-0.178
same,glycan array binding signal (z-score),Gal3S(b1-3)GlcNAc,-0.376
same,glycan array binding signal (z-score),[20],-0.39
same,glycan array binding signal (z-score),Gal6P(b1-4)GlcNAc,-0.298
same,glycan array binding signal (z-score),GalNAc(b1-3)Gal,-0.374
same,glycan array binding signal (z-score),GalNAc(b1-3)GalNAc,3.83
same,glycan array binding signal (z-score),GalNAc(b1-6)GalNAc,-0.384
same,glycan array binding signal (z-score),[21],-0.393
same,glycan array binding signal (z-score),[22],4.2
same,glycan array binding signal (z-score),[23],3.17
same,glycan array binding signal (z-score),[24],4.12
same,glycan array binding signal (z-score),[25],3.2
same,glycan array binding signal (z-score),[26],9.38
same,glycan array binding signal (z-score),[27],-0.005
same,glycan array binding signal (z-score),[28],10.1
same,glycan array binding signal (z-score),[29],6.18
same,glycan array binding signal (z-score),Kdn(a2-3)Gal(b1-3)GalNAc,0.361
same,glycan array binding signal (z-score),[30],7.95
same,glycan array binding signal (z-score),[31],3.54
same,glycan array binding signal (z-score),[32],-0.194
same,glycan array binding signal (z-score),[33],0.146
same,glycan array binding signal (z-score),[34],-0.396
same,glycan array binding signal (z-score),[35],-0.089
same,glycan array binding signal (z-score),Neu5Ac(a2-6)Gal(b1-4)Glc,-0.278
same,glycan array binding signal (z-score),[36],-0.387
same,glycan array binding signal (z-score),[37],0.158
